Screening data as filed in PubChem BioAssay.
L major viab – Leishmania major promastigote growth inhibition | Leishmania major promastigotes, resazurin fluorescence viability | inhibition, % at 10 µM | 200,000 tested, 9% active | AID 1063; in the data active = inhibition above about 50%;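 also: promastigotes grown with compound for 44 hours at 28 °C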
Calpain2 inh – blocks pig calpain II enzyme activity | purified calpain II, fluorogenic peptide substrate, 30 min | 220,000 tested, 0.37% active | inhibition, % at 16 µM;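 active = inhibition above about 50%, limit read from the data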
WT yeast gro inh – growth inhibition of WT yeast, mitochondrial fusion screen | AID 1362 | 190,000 tested, 2.1% active | inhibition, % at 10 µM | mitochondrial fusion phenotypic screen, WT strain; in the data active = inhibition above about 58%; tested in S. cerevisiae
Cl transport mod – KCC2 (human) Cl- transport modulation | Q9H2X9 | KCC2 cells, thallium flux FluoZin-2 fluorescence | B-score of Tl+ flux slope (higher = more flux/activation; lower = inhibition) at 10 µM | 190,000 tested, 2.2% active | AID 1456;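 active = thallium flux slope and its plate-corrected score both differing from the plate sample mean at a set confidence after two filtering rounds, in either direction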;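 also: slope of fluorescence scaled to starting intensity during 10 to 20 s after thallium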
ROMK mod – human ROMK K+ channel modulation, primary screen. P48048. B-score at 10 µM. Tet-inducible ROMK, thallium flux fluorescence; actives lie on both sides. 130,000 tested, 2% active. AID 1918;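 active = signal ratio slope over the read window, or its plate-corrected B-score, at least 3 SD from the plate mean, either direction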;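 also: B-score of the F/F0 ratio slope over 7 to 12 s after thallium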
Target sequence (P48048 whole entry, looked up): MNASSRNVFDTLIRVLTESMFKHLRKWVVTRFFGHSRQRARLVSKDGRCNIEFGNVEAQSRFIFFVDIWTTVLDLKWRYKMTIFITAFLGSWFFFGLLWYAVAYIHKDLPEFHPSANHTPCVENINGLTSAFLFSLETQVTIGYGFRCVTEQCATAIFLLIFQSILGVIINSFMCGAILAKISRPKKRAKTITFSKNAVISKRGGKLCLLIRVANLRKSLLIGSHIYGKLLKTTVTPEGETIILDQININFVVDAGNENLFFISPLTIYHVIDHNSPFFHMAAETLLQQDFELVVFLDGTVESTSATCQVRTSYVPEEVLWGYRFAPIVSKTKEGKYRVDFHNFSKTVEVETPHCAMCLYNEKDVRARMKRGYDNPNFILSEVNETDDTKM
KCC2 secondary – KCC2 (human) modulation, secondary assay; HEK293-KCC2, thallium flux, FluoZin2 fluorescence; stronger effect = higher value; AID 1713; 3,700 tested, 15% active; normalised thallium flux (F/F0 slope) at 10 µM; shares compounds with Cl transport mod;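 active = thallium flux slope above the same plate's solvent-only control mean plus 3 SD; inconclusive = the two replicate wells disagree; inactive = no significant difference from solvent-only control wells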
KCC2 bumet counter – thallium flux persisting under bumetanide in KCC2 cells, counter-screen secondary assay. 3,700 tested, 49% active. normalized thallium flux at 10 µM. AID 1714. HEK293-KCC2 + bumetanide/ouabain, thallium flux FluoZin2; stronger effect = higher value. shares compounds with Cl transport mod;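 active = thallium entry rate above the same plate's blocked-transporter control wells by more than 3 SD; inconclusive = the two repeat wells disagree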;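 also: raw slope of fluorescence over initial fluorescence between 10 and 20 s after thallium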
KCC2 sec2 – KCC2 (human) modulation, second secondary assay | shares compounds with Cl transport mod | HEK293-KCC2, thallium flux FluoZin2 fluorescence; actives lie on both sides; F/F0 rise rate, 10–20 s post-thallium | normalized thallium flux at 10 µM | 3,700 tested, 23% active | AID 1715;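 active = thallium flux slope more than 3 SD above or below the plate's solvent-only control mean, mostly below; inconclusive = the two repeat wells disagreed; inactive = no significant shift from solvent-only controls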;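 also: raw slope with 0.1% DMSO as baseline and bumetanide as block control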
HEK counter1 – counter-screen for KCC2 modulators: effect in parental HEK293 cells. shares compounds with Cl transport mod. AID 1716. thallium flux FluoZin2, ouabain; baseline-ratio fluorescence slope, 10–20 s after thallium. thallium flux rate (normalised fluorescence) at 10 µM. 3,700 tested, 46% active;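 active = thallium flux rate significantly above the same plate's solvent-only control wells, beyond their mean plus 3 SD; inconclusive = the two replicate wells gave conflicting results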
KCC2 retest ouab – modulates human KCC2 on retest with ouabain | shares compounds with Cl transport mod | HEK293-KCC2, thallium flux FluoZin2 fluorescence; bidirectional: low = inhibitor, high = activator | raw Tl+ flux slope (below DMSO = inhibition, above = activation) at 10 µM | 3,700 tested, 48% active | AID 1717;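 active = thallium flux slope beyond 3 SD from same-plate DMSO control mean in most replicates, usually higher, sometimes lower; inconclusive = repeat tests gave conflicting results; inactive = no significant difference from controls in most replicates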;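 also: slope of initial-normalized fluorescence between seconds 10 and 20 after thallium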
HEK counter2 – acts in parental HEK cells, second KCC2 counter-screen; shares compounds with Cl transport mod; HEK293 parental, thallium flux FluoZin-2 fluorescence slope; thallium flux slope at 10 µM; 3,700 tested, 33% active; AID 1718;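 active = thallium flux slope above the same plate's solvent-control mean plus 3 SD in both duplicate wells; inconclusive = duplicate wells that disagreed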;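 also: run without ouabain in cells lacking the KCC2 cotransporter; slope of fluorescence scaled to its starting value between 10 and 20 s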
* = called active by the depositor; ? = inconclusive; / = no result shown. This is a sample that favours compounds with a hit; in the whole collection about 12% have one here.

SMILES	L major viab	Calpain2 inh	WT yeast gro inh	Cl transport mod	ROMK mod	KCC2 secondary	KCC2 bumet counter	KCC2 sec2	HEK counter1	KCC2 retest ouab	HEK counter2
Cc1ccc(NC(=S)N/C(=N/S(=O)(=O)c2ccccc2)c2ccccc2)cc1	-6	24	17	/	0.83	0.02*	0.03*	0.038*	0.024*	0.031*	0.026*
CCCc1cc(C(=O)Nc2sc(C)c(CC)c2C#N)no1	-10	-16	17	9.7*	/	0.012	0.026*	0.037	0.021*	0.029*	0.013*
O=c1c2cc(Br)ccc2[nH]c(=S)n1Cc1cccnc1	-2	-14	-1	5.4*	/	?	0.025*	0.034	0.014*	0.029	0.012*
Brc1cccc(/C=N/Nc2nn[nH]n2)c1	2	17	19	0.024	0.31	/	/	/	/	/	/
CCOc1ccccc1OCc1nn2c(COc3ccccc3)nnc2s1	10	-19	20	-1.2	/	/	/	/	/	/	/
CCCNC(=O)c1ccccc1C(=O)NC1(C(=O)NCCC)CCCC1	/	-3	/	-0.27	0.49	/	/	/	/	/	/
CN(c1ccc(OCc2nnc(-c3ccccc3)o2)cc1)S(=O)(=O)c1ccccc1	54*	29	-1	-4.2*	-1.2	0.017	?	0.03	0.0057*	0.014	0.0093
CC(C)(C)c1ccc(C(=O)NC(=S)Nc2sc3c(c2C#N)CCC3)cc1	-2	-8	-10	0.15	/	/	/	/	/	/	/
COc1ccc(C(=O)Nc2cc(=O)[nH]c3ncnn23)cc1	/	2	/	-0.7	/	/	/	/	/	/	/
O=C(CCC1CCCN(C(=O)c2ccsc2)C1)NCc1ccc(F)c(F)c1 (configuration not stated)	3	8	17	/	0.032	/	/	/	/	/	/
Oc1c(C=Nc2ccccc2)sc2ccccc12	0	-24	-19	2.8*	-0.53	0.0069	0.0065	0.029	0.0069	?	0.01
CCc1ccc(S(=O)(=O)NCc2csc(C)n2)s1	-6	-8	6	1.6	-0.05	/	/	/	/	/	/
Cc1ccc(N2C(=O)C3Sc4[nH]c(=O)sc4C(c4ccccc4)C3C2=O)cc1 (configuration not stated)	-6	-24	-7	-10*	/	0.0074	0.011*	0.023*	0.01*	0.0098*	0.011
CCC(CC)C(=O)Nc1cc(=O)n(C)c(=O)n1C	4	-16	1	4.1*	/	0.0062	0.0049	0.028	0.0078	0.019	0.011
COC(=O)c1cc(OC)c(OC)cc1NC(=O)c1cc(OC)cc(OC)c1	-4	-163	15	5.3*	-0.047	0.0092	0.0052	0.031	0.0068	0.021	0.0094
CCOC(=O)/C=C/C(=O)Nc1ccc(Oc2ccccc2)cc1	-2	-1	-16	-1.5	0.86	/	/	/	/	/	/
Cn1c(-c2cccc([N+](=O)[O-])c2)cnc1NCc1cccc([N+](=O)[O-])c1	33	0	-7	-1.2	-1.5	/	/	/	/	/	/
O=C(Nc1ccc2[nH]c(=S)sc2c1)Nc1ccccc1F	/	17	/	23*	/	0.0062	0.034*	?	0.019*	0.033*	0.021*
O/N=C1/CCc2nonc2/C1=N/O	-6	-29	-59	0.83	1.2	/	/	/	/	/	/
COc1ccc2nc(SCC(=O)Nc3ccc4c(c3)OCCO4)[nH]c2c1	-1	-5	-16	-2.5*	/	0.0072	0.0048	0.03	0.0073	0.02	0.011
